PubChem BioAssay (EPA / NIEHS)
Active and inactive are the calls of the source. Rule for the calls: active = hit-call score of the fitted dose curve at least 0.9, where 1 is the maximum; inactive = score below 0.9.

read-out: Cytochrome P450 (CYP1A2), CYP1A2 (gene 1544); test: LTEA_HepaRG_CYP1A2: Life Technologies and Expression Analysis (LTEA) Assay for Cytochrome P450 (CYP1A2) using HepaRG (AID 2283479); conditions: mRNA level, 48 h; actives raise or lower the signal;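 for AC50: TaqMan qRT-PCR transcript level normalized to ACTB GAPDH and POLR2A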
Protocol: LTEA_HepaRG is a cell based, multiplexed-readout assay that uses HepaRG, a human liver cell line, with measurements taken at 48 hours after chemical dosing on a 96-well plate.LTEA_HepaRG_CYP1A2 is one of 102 assay component(s) measured in the LTEA HepaRG cell culture assay. It is a marker of NR mediated metabolism.Data from the assay component LTEA_HepaRG_CYP1A2 was analyzed into 1 endpoint. This assay endpoint, LTEA_HepaRG_CYP1A2, was analyzed with bidirectional fitting relative to DMSO as the negative control and baseline of activity. Using a type of inducible reporter, measures of mRNA induction for gain or loss-of-signal activity can be used to understand regulation of transcription factor activity. To generalize the intended target to other relatable targets, this assay endpoint is annotated to the cyp intended target family, where the subfamily is xenobiotic metabolism.
A total of 1060 chemcials from the ToxCast library were tested in eight-point concentration-response experiments. Cell culture and cytotoxicity assays were conducted at Thermo Fisher Scientific's Custom Services facility (Madison, WI). A single lot of human HepaRG cells (Thermo Fisher Scientific, Frederick, MD) was used for the cell culture experiments. 96-well format collagen type I coated plates of human HepaRG cells were prepared using established methods. Briefly, cryopreserved HepaRG cells were thawed, plated at a density of approximately 100,000 cells/well in HepaRG Thaw, Plate, and General Purpose media (HPRG770, Thermo Fisher Scientific), and incubated for 48 hours. 0.5% DMSO was selected as vehicle control to balance the requisite need of DMSO in HepaRG cultures to maintain differentiation (for example, baseline metabolism, proportions of hepatocytes vs. cholangiocytes), while enabling further hepatic receptor pathway activation (for example, PXR and CAR) in response to chemical exposure. 48 hours after plating, the culture medium was replaced with HepaRG Serum-Free Incudtion Media. Cells were exposed to each test chemical in duplicate and maintained in CO2 incubators for another 48 hours. Chemical plates were thawed to room temperature and 200x concentrations of treatment groups were prepared. 8-point conentration-reponse curves were made with the highest exposure at 100 uM, followed by half-log dilutions, all in 0.5% DMSO. Each test plate contained variouse controls, induction positive controls (1mM phenobarbital), cytotoxicity positive controls ([…] aflatoxin B1), vehicle controls (0.5% DMSO), and total lysis controls (0.5% DMSO). Cell morphology images were taken using an Essen IncuCyte FLR automated microscope, with six 96-well plates imaged in about 24 minutes. Images were captured and exported and JPEG files. Spent culture media was transfered to black-well plates for the LDH assay, and remaining media was sorted at -80 C for later use. Cells were treated with RLT buffer and frozen until shipped for gene expression analysis. Total RNA was isolated from the cell suspension in 75 uL of Buffer RLT (Qiagen, Germantown, MD 20874) by Quintiles/Expression Analysis (Durham, NC) using a custom isolation procedure. Total RNA from each plate well was transferred to a preamplification plate. Fluidigm's 96.96 Dynamic ArrayTM (Fluidigm, Amsterdam, the Netherlands) technology was used for gene expression analyses by quantitative reverse transcription polymerase chain reaction (qRT-PCR, performed by Quintiles/Expression Analysis, Durham, NC)89. Standard TaqManTM Assays (Applied Biosystems/ThermoFisher Scientific, Foster City, CA) were used to assess the expression of 93 genes selected based on their selectivity and sensitivity to important hepatic receptors known to be modulated by environmental chemicals; importance in human hepatocyte functionality; and hepatotoxicity. […]

Q: Which outcome does the source give for `Brc1ccc(Oc2ccccc2)cc1` here?
A: The outcome was “inactive”.

Q: With `CCOC(=O)[C@]1(c2ccccc2)Oc2ccccc2[C@@H]1N` as the compound, how does the AC50 read?
A: Its AC50 is 15.8 µM (active).

Q: For `Cn1cc(-c2ccccc2)c(=O)c(-c2cccc(C(F)(F)F)c2)c1`, which AC50 is on record?
A: Its AC50 is 87.5 µM (active).

Q: How did the AC50 turn out when `Nc1cc(Cl)cc(C(=O)O)c1Cl` was run?
A: The AC50 was 50 µM (active).

Q: `OCCCl` was tested. Which outcome did it give?
A: The outcome was “inactive”.

Q: For `COC(=O)Nc1nc2ccccc2[nH]1`, which AC50 is on record?
A: Its AC50 is 31.8 µM (active).

Q: `OCCOCCO` was tested. Which outcome did it give?
A: The outcome was “inactive”.

Q: For `COC(=O)c1ccccc1N`, which outcome is on record?
A: Its outcome is “inactive”.

Q: How did the AC50 turn out when `CCOc1cccc(C2(N3CCN(c4ccccc4)CC3)CCC(C)CC2)c1` (stereo not given) was run?
A: Its AC50 is 16.6 µM (active).

Q: Which AC50 does the source give for `Nc1ccc(Oc2ccc(N)cc2)cc1` here?
A: Its AC50 is 40.7 µM (active).

Q: `COP(=S)(OC)SCN1C(=O)c2ccccc2C1=O` was tested. Which AC50 did it give?
A: Its AC50 is 22.3 µM (active).

Q: Which outcome does the source give for `CC(C)(OOC(C)(C)c1ccccc1)c1ccccc1` here?
A: The outcome was “inactive”.

Q: How did the outcome turn out when `CC(C)(C)OOC(=O)c1ccccc1` was run?
A: The outcome was “inactive”.

Q: Which AC50 does the source give for `C1=Cc2cccc3cccc1c23` here?
A: Its AC50 is 24.9 µM (active).

Q: How did the outcome turn out when `CS(=O)(=O)NC(=O)c1cc(Oc2ccc(C(F)(F)F)cc2Cl)ccc1[N+](=O)[O-]` was run?
A: The outcome was “inactive”.

Q: `C=CCc1ccc2c(c1)OCO2` was tested. Which outcome did it give?
A: Its outcome is “inactive”.

Q: How did the outcome turn out when `CCC(C)c1ccc(O)cc1` (stereo not given) was run?
A: Its outcome is “inactive”.

Q: How did the AC50 turn out when `CCC[CH2][Sn]([Cl])([CH2]CCC)[CH2]CCC` was run?
A: Its AC50 is 1.58 µM (active).

Q: For `CCCCC(CC)COC(=O)c1ccc(C(=O)OCC(CC)CCCC)c(C(=O)OCC(CC)CCCC)c1` (stereo not given), which outcome is on record?
A: The outcome was “inactive”.

Q: With `Cc1cc(N=Nc2ccccc2C)ccc1N` as the compound, how does the AC50 read?
A: Its AC50 is 31.4 µM (active).

Q: With `Cc1ccc(N=C=O)cc1N=C=O` as the compound, how does the outcome read?
A: Its outcome is “inactive”.

Q: How did the outcome turn out when `Oc1ccccc1Cl` was run?
A: Its outcome is “inactive”.

Q: For `CC(C)(O)c1cnn2c(-c3ccc(F)c(-c4c(F)cccc4C#N)c3)cnc2n1`, which AC50 is on record?
A: The AC50 was 29.7 µM (active).

Q: Which outcome does the source give for `Cc1ccc([N+](=O)[O-])cc1` here?
A: Its outcome is “inactive”.

Q: `[As]#[In]` was tested. Which outcome did it give?
A: Its outcome is “inactive”.

Q: How did the outcome turn out when `CCC12COCN1COC2` was run?
A: The outcome was “inactive”.

Q: For `O=P(OCCCl)(OCCCl)OCCCl`, which outcome is on record?
A: Its outcome is “inactive”.

Q: `Clc1ccccc1Cl` was tested. Which outcome did it give?
A: The outcome was “inactive”.

Q: Which AC50 does the source give for `CN(C)c1ccc(C(=O)c2ccc(N(C)C)cc2)cc1` here?
A: The AC50 was 12.1 µM (active).

Q: `CCCCCCCCOC(=O)c1ccc(C(=O)OCCCCCCCC)c(C(=O)OCCCCCCCC)c1` was tested. Which AC50 did it give?
A: Its AC50 is 50.5 µM (active).

Q: `CN(C)c1ccccc1` was tested. Which outcome did it give?
A: The outcome was “inactive”.

Q: How did the outcome turn out when `ClC1=C(Cl)C2(Cl)C3C(Cl)C=CC3C1(Cl)C2(Cl)Cl` (stereo not given) was run?
A: The outcome was “inactive”.

Q: For `Clc1ccc(Cl)c(Cl)c1`, which outcome is on record?
A: The outcome was “inactive”.

Q: With `CO[C@@H]1[C@H](OC(=O)NC(=O)CCl)CC[C@]2(CO2)[C@H]1[C@@]1(C)O[C@@H]1CC=C(C)C` as the compound, how does the outcome read?
A: Its outcome is “inactive”.

Q: How did the outcome turn out when `CCCSC(=O)N(CCC)CCC` was run?
A: Its outcome is “inactive”.

Q: `CCCCOC(=O)c1ccccc1C(=O)OCc1ccccc1` was tested. Which AC50 did it give?
A: The AC50 was 15.5 µM (active).

Q: For `O=C1CCCO1`, which outcome is on record?
A: Its outcome is “inactive”.

Q: Which AC50 does the source give for `Nc1ccc(Cl)cc1N` here?
A: Its AC50 is 0.811 µM (active).

Q: `CN(C)C(=O)Nc1ccc(Cl)cc1` was tested. Which AC50 did it give?
A: The AC50 was 55 µM (active).

Q: `O=C(Nc1ccccc1)c1ccccc1I` was tested. Which AC50 did it give?
A: Its AC50 is 10.4 µM (active).
